# ± gives the standard deviation.
# What was measured:
# [1] = system: MILI (PIWIL2) piRISC loaded with L1MC piRNA (26 nt); assay: pre-steady-state target cleavage rate (min^-1); guide: L1MC piRNA 5'p-UAACUAAAUACUAUGCAAGCUGUAGG; higher = faster piRNA-guided slicing of the target
# Summary of the method: (§1)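 Cleave-'n-Seq: 1 nM active affinity-purified piRISC with one synthetic guide and 0.1 nM transcribed, DNA-blocked target RNA library were mixed, with or without 500 nM GTSF1 partner protein, in HEPES–potassium acetate buffer at 33 °C for 0–8 or 0–960 min. Uncleaved targets were sequenced and normalised to depth and to weakly complementary targets, three trials were pooled, and k3 was capped at 0.0001 min^-1. The pre-steady-state cleavage rate was fitted […].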
# [2] = system: EfPiwi piRISC loaded with L1MC piRNA (26 nt); assay: pre-steady-state target cleavage rate (min^-1); auxiliary factor: 500 nM Ephydatia muelleri Gtsf1; guide: L1MC piRNA 5'p-UAACUAAAUACUAUGCAAGCUGUAGG; MIWI and MILI are mouse PIWI proteins and EfPiwi is from a freshwater sponge; tags in brackets are library labels; higher = faster piRNA-guided slicing of the target
# Summary of the method: as §1
# [3] = auxiliary factor: 500 nM mouse GTSF1
# [4] = auxiliary factor: none (no GTSF1)
Sequence,"pre-steady-state target cleavage rate [1, 3]","pre-steady-state target cleavage rate [1, 4]",pre-steady-state target cleavage rate [2]
UCCUCCUACAGCUUGCAUAGUAUUAUAGUUA,0.258 ± 0.019,0.00434 ± 0.0022,0.00777 ± 0.0033
UCCUGGAUCAGGUUGCAUAGUAAUUAGUUA,0.152 ± 0.015,0.00739 ± 0.0017,0.012 ± 0.005
UCCUGGAACAGCUUGCAUAGUGUUUAGUUA,0.146 ± 0.018,0.00335 ± 0.0028,0.0084 ± 0.0024
UCCUGCUACAGCUUGUCAUAGUAUUUAGUUA,0.211 ± 0.021,0.00341 ± 0.0028,0.0131 ± 0.0037
UCCUGGAUCAGUUGCAUAGUAUUUAGUUA,0.257 ± 0.016,0.00796 ± 0.002,0.0258 ± 0.0051
UCCUGGUACACCAUGCAUAGUAUUUAGUUA,0.176 ± 0.033,0.0052 ± 0.0033,0.00335 ± 0.0031
UCCUGGUUCAGCUUGCAUACUAUUUAGUUA,0.0631 ± 0.011,0.00505 ± 0.0024,0.00751 ± 0.0031
UCCUCCUUCAGCUUGCAAAGUAUUUAGUUA,0.162 ± 0.015,0.00632 ± 0.0021,0.0828 ± 0.021
UCCUGGAUCAGCAUGCAUAGUAUAUAGUUA,0.297 ± 0.018,0.00579 ± 0.0027,0.00329 ± 0.0028
UCCUGGUACAGCUUGCUUAGUAUUUAGUUA,0.219 ± 0.024,0.00964 ± 0.0022,0.0165 ± 0.0049
UCCUGGUACAGCAUGCAAAGUAUUUAGUUA,0.119 ± 0.014,0.0117 ± 0.0036,0.00646 ± 0.0023
UCCUGGAUCAGCUUGCUUACUAUUUAGUUA,0.0672 ± 0.0086,0.00436 ± 0.0022,0.0032 ± 0.0024
UCCUGCUAGAGCUUGCAUAGUAUUUAGUUA,0.198 ± 0.017,0.00605 ± 0.0021,0.00838 ± 0.0023
UCCUGGAACAGCUUGCAUGGUAUUUAGUUA,0.283 ± 0.022,0.00826 ± 0.0025,0.0141 ± 0.0045
UCCUGCUACAGCUUGCAUAGUAUUUAGUCUA,0.116 ± 0.02,0.00343 ± 0.0029,0.00636 ± 0.0024
UCCUCCUACAGCUAGCAUAGUAUUUAGUAA,0.199 ± 0.023,0.00331 ± 0.0021,0.005 ± 0.0022
UCCUGGAACACCUUGCAUAGUAAUUAGUUA,0.191 ± 0.031,0.00362 ± 0.0024,0.00283 ± 0.0022
UCCUGGAUGAGCUUGCAUAGUAUCUUAGUUA,0.148 ± 0.017,0.00732 ± 0.0024,0.0147 ± 0.005
UCCUGGAUCUGCAUGCAUAGUAUUUAGUUA,0.209 ± 0.015,0.00837 ± 0.0023,0.0798 ± 0.021
UCCUGCUAGAGGUUGCAUAGUAUUUAGUUA,0.2 ± 0.011,0.0085 ± 0.0026,0.00977 ± 0.0027

Sequence,"pre-steady-state target cleavage rate [1, 3]","pre-steady-state target cleavage rate [1, 4]",pre-steady-state target cleavage rate [2]
UCCUGCUACAGCUAGCAUAGUAAUUAGUUA,0.284 ± 0.026,0.0047 ± 0.003,0.00598 ± 0.0018
UCCUGGAUGUCCUUGCAUAGUAGUUAGUUA,0.13 ± 0.036,0.00421 ± 0.002,0.00555 ± 0.0031
UCCUGCUACAGCUUGCAUAGUAUUUAGUAUA,0.292 ± 0.044,,0.00675 ± 0.0019
UCCUGGAACAGGAUGCAUAGUAUUUAGAAA,0.0732 ± 0.017,,0.00257 ± 0.0016
UCCUGCUACAGCUUGCAUAGAUUUAGUUA,0.00937 ± 0.0054,,0.00286 ± 0.0015
UCCUGGAUCAGCUUGCAUAGUUAAUAGUUA,0.017 ± 0.0066,,0.00344 ± 0.003
UCCUGGAUCAGCUUGCAUAGUAAUUACUUA,0.0264 ± 0.0065,,0.00233 ± 0.0022
UCCUGGAUGUCGAACGUAUCUAUUUAUGUUA,,< 0.0001,< 0.0001
UCCUGCAACAGCUUGCAUAGUAUUUAGAAA,0.138 ± 0.026,,0.00432 ± 0.0016
UCCUCCUACAGCUAGCAUAGUAUUUAGAAA,0.113 ± 0.021,,0.00378 ± 0.0016
UCCUGCUACAGCUUGCAUAGUAUUUAGUA,0.335 ± 0.07,,0.00529 ± 0.0019
UCCUGGAUCAGCUUGCAUAGUAUUUGUUA,0.145 ± 0.023,,0.00326 ± 0.0029
UCCUGGAACAGCUUGCAUAGUAAAAAGUUA,0.0663 ± 0.018,,0.00324 ± 0.0027
UCCUGGAACAGCUUGCACUAGUAUUUAGUUA,0.0388 ± 0.0091,,0.00312 ± 0.0026
UCCUGGAUCAGCUUGCCAUAGUAUUUAGUUA,0.0992 ± 0.014,,0.00658 ± 0.0025
UCCUCCUUGUGCUUGCAUAGUAUUUAGAAA,0.0325 ± 0.0085,,0.00387 ± 0.0022
UCCUGGAUGUCGAACGAUAGUGAUUUAGUUA,,< 0.0001,< 0.0001
UCCUGCUAGAGCUUGCAUAGUAUUUUCAAA,0.0124 ± 0.0058,,0.00315 ± 0.0025
UCCUCCUACAGCUUGCAUAGUAUUAAGAUA,0.125 ± 0.032,,0.00411 ± 0.0022
UCCUCCUACAGCUUGCUAUAGUAUUUAGUUA,0.0206 ± 0.0064,,0.00859 ± 0.0032

Sequence,"pre-steady-state target cleavage rate [1, 3]","pre-steady-state target cleavage rate [1, 4]",pre-steady-state target cleavage rate [2]
UCCUGCUACAGCAUGCAUAGUAUUUACUUA,0.261 ± 0.041,,0.0037 ± 0.0024
UCCUCCUACAGCUUGCAAAGUAUUUAGAAA,0.0823 ± 0.015,,0.00344 ± 0.0017
UCCUGGAACAGCUUGCAUACUAUUUUGUUA,0.0261 ± 0.0092,,0.00252 ± 0.0023
UCCUCCUACAGCUUGCAUAGAAUUUUGUUA,0.0525 ± 0.013,,0.00325 ± 0.0016
UCCUCCUACAGCUUGCAAAGUAUUUAGAUA,0.0875 ± 0.015,,0.00419 ± 0.0024
UCCUGGAACAGGUUCCAUAGUAUUUAGUUA,0.202 ± 0.066,,0.00255 ± 0.0024
UCCUGCUACAGCUUGCAUAGUAUUUACUUA,0.171 ± 0.032,,0.00356 ± 0.0027
UCCUGGUACAGGUUGCAUAGUAUUUAGAUA,0.195 ± 0.054,,0.00271 ± 0.0024
UCCUGCUACAGCUUGCAAAGUAUUUACAAA,0.0731 ± 0.018,,0.00394 ± 0.0025
UCCUGCUACAGCUUGCAUACAAUUUAGUUA,,0.00287 ± 0.0025,0.00307 ± 0.0028
UCCUGCUACAGCUUGCAUAGUAAUAAGUUA,0.238 ± 0.03,,0.0044 ± 0.002
UCCUGGAACAGCUUGCAUAGUAUUUAGCUUA,0.195 ± 0.047,,0.00529 ± 0.0018
UCCUCCUACAGCUUGCAUAGUAUUUACUAA,0.114 ± 0.027,,0.00569 ± 0.003
UCCUGGAACUGCUUCCAUAGUAUUUAGUUA,0.074 ± 0.022,,0.00266 ± 0.0013
UCCUGGAUGUCCUUGCAUAGUAUUUAGUCA,0.0898 ± 0.017,,0.00415 ± 0.004
UCCUGCUACAGCUUGCAUUGUAUUAAGUUA,0.215 ± 0.03,,0.00572 ± 0.0028
UCCUCCUUGAGCUUGCAUAGUAUUUACAAA,0.0856 ± 0.023,,0.00316 ± 0.0022
UCCUCCAUGAGCUUGCAUAGUAUUUAGAAA,0.0637 ± 0.016,,0.00475 ± 0.0019
